# According to ChEMBL document CHEMBL4296182, “CO-ADD screening of NIH NCI Diversity Set V”:
# For part of these data: Measured potencies and affinities stand elsewhere.
# How the values were obtained:
# [1] = test system: Staphylococcus aureus; experiment: Antibacterial activity against Staphylococcus aureus MRSA ATCC 43300 (CO-ADD:GP_020); MIC in CAMBH media using NBS plates, by Resazurin F(560/590); type: functional; conditions: Concentration 20 uM, ASSAY_TEST Inhibition of Bacterial Growth, detection method Resazurin, Fluorescence (ex560/em590), MEDIA CAMHB, plate type 384well, CORNING #3640, time 18 hr
# [2] = test system: Acinetobacter baumannii; experiment: Antibacterial activity against Acinetobacter baumannii ATCC 19606 (CO-ADD:GN_034); MIC in CAMBH media using NBS plates, by Resazurin F(560/590); type: functional; conditions: Concentration 20 uM, ASSAY_TEST Inhibition of Bacterial Growth, detection method Resazurin, Fluorescence (ex560/em590), MEDIA CAMHB, plate type 384well, CORNING #3640, time 18 hr
# [3] = test system: Escherichia coli; experiment: Antibacterial activity against Escherichia coli ATCC 25922 (CO-ADD:GN_001); MIC in CAMBH media using NBS plates, by Resazurin F(560/590); type: functional; conditions: Concentration 20 uM, ASSAY_TEST Inhibition of Bacterial Growth, detection method Resazurin, Fluorescence (ex560/em590), MEDIA CAMHB, plate type 384well, CORNING #3640, time 18 hr
# [4] = test system: Klebsiella pneumoniae; conditions: Concentration 20 uM; ASSAY_TEST Inhibition of Bacterial Growth; detection method Absorption (OD600); MEDIA CAMHB; plate type 384well; NBS; CORNING #3640; time 18 hr
# [5] = test system: Candida albicans; conditions: 20 µM
# [6] = test system: Cryptococcus neoformans; conditions: Concentration 20 uM; ASSAY_TEST Inhibition of Fungal Growth; detection method Resazurin; Absorption (OD600-OD570); plate type 384well; NBS; CORNING #3640
Compound,Inhibition [1] [%],Inhibition [2] [%],Inhibition [3] [%],Inhibition [4] [%],Inhibition [5] [%],Inhibition [6] [%]
CN(NC(=O)C(=O)NCc1ccco1)C(=O)NC1CCCCC1,1.27,11.61,-11.28,10.63,4.23,3.93
CCCCOC(=O)c1cccnc1,2.44,-6.99,12.49,13.5,1.04,-0.89
O=[N+]([O-])c1ccc2[nH]c3nc4ccccc4nc3c2c1,17.59,16.49,-1.33,-1.62,5.48,44.37
O=C(NCc1ccco1)Nc1cccc([N+](=O)[O-])c1,14.39,8.34,-1.12,10.94,3.5,-10.49
NS(=O)(=O)c1ccc(NC2(C(=O)O)CCCC2)cc1,11.74,13.36,-10.3,11.38,4.41,18.42
Cc1[nH]c(=O)n(C(C)C)c(=O)c1Br,12.85,-11.08,12.66,5.3,0.37,-6.73
FC(F)(F)c1cccc(-c2nc3nc(Cl)c(Cl)nc3[nH]2)c1,-14.72,9.89,3.39,6.13,4.41,33.54
O=[N+]([O-])c1ccccc1CSc1nc(O)c2nc[nH]c2n1,26.98,9.09,5.06,15.06,1,-13.62
COc1cccc(/C=C2\CCc3ccccc3C2=O)c1,5.14,-13.61,8.53,8.43,9.78,-15.01
O=C1C2C3C=CC(CC3)C2S(=O)(=O)C2C3C=CC(CC3)C12 (centres undefined),13.49,12.35,8.07,7.08,3.05,-7.34
C=CCC(CC)C(=O)NC(=O)N1CCCc2ccccc21 (centres undefined),-2.1,11.89,-1.31,11.1,4.92,-1.85
Cc1ccc(C(=N)Nc2ccccc2)cc1,11.04,15.63,1.43,18.31,3.37,-4.07
NC(=O)NC(=O)c1nccnc1C(=O)O,4.42,-16.67,10.6,1.89,0.76,-7.91
c1ccc(-c2nnc(-c3ccccn3)s2)nc1,3.28,-18.69,9.86,4.63,4.16,-18.42
NC(=O)c1ncn2c(=O)n(CCCl)nnc12 [MITOZOLOMIDE],-4.1,10.43,3.54,6.17,2.26,-10.87
CN(C)Cc1c[nH]c2nccnc12,11.84,-4.46,11.46,8.34,0.19,2.55
c1ccc(CSc2nc3c[nH]cnc-3n2)cc1,8.72,-4.41,6.08,8.84,0.41,13.03
COc1ccccc1NC(=O)Nc1cc(C(C)C)ccc1C,13.43,2.93,-1.81,-0.93,0.16,-4.04
COc1ccc(OCC(O)CN2CCN(c3ccc(Cl)cc3)CC2)cc1 (centres undefined),-0.5,8.48,10.52,5.97,-0.41,-11.59
Cc1cc(NC(=O)c2ccccc2)c(Cl)cc1N,13.14,13.32,3.07,14.81,3.76,-3.43
O=c1oc2c(cc1O)oc(=O)c1cc(O)c(O)c(O)c12,7.4,17.2,5.53,31.38,14.8,-7.17
COc1ccc2c(c1)c1ccc3c(c1n2C)C(=O)C=CC3=O,-28.89,3.5,-18.56,4.14,7,0.4
CCC(=Cc1ccc(CC)cn1)CC,5.02,-14.68,4.35,10.54,0.05,-5.56
COc1ccc2c3c([nH]c2c1)[C@H]1C[C@H]2[C@H](C[C@@H](O)[C@H](OC)[C@H]2C(=O)O)CN1CC3,6.35,2.79,-2.06,4.58,-1.6,-3.05
